The record followed here is PubChem BioAssay AID463173 (ICCB-Longwood Screening Facility, Harvard Medical School, 2010).

Structures are written as SMILES. Out of some 52,000 compounds screened, about 4,300 (8.3%) were called active. This is one part of a sample in which actives are shown more often than they occur. A number with no mark means an inactive call. No stated cut-off is given here; in the data, active means survival mostly below about 52% (no sharp cut-off); inactive means mostly above about 56%.

This assay concerns DeltatarO mutant. Kind of assay: S. aureus survival, RN4220 and DeltatarO strains – OD600, teichoic acid synthesis inhibitors, primary screen (AID 463173). The conditions noted are these: S. aureus RN4220 wild type/DeltatarO growth, OD600, 18 h, hits give low values, screened at 18.75 µg/mL (by protocol).
In the case of `Cc1ccc(C)c(N2CCN(S(=O)(=O)c3ccc4[nH]c5c(c4c3)CCCCC5)CC2)c1`, the survival was 80%.
Regarding `O=C(Nc1ccc2nc(SCC(=O)N3CCCC3)sc2c1)c1ccc(Br)cc1`, the survival was 92%.
On to `Cc1ccc(Cn2c(-c3ccccc3)nc3ccccc32)cc1`, for which the survival is -2% (active).
As for `COc1ccc2c(c1)CCc1c(C(=O)Nc3c(C)nn(Cc4ccc(Cl)cc4)c3C)noc1-2`, the survival is 107%.
Consider `CCN(CC)C(=O)CSc1nnc(Cc2ccccc2)n1CC`, for which the survival was 50%.
As to `COc1cccc(CCNC(=O)Cn2c(-c3cccs3)cc3ccccc32)c1`, the survival was 70%.
Take `COc1ccccc1NC(=O)C1=C(C)Nc2sc(C#N)c(N)c2C1c1ccco1` (configuration not stated): the survival is 76%.
In the case of `CCOC(=O)C1CCN(C(=O)c2ccc3c(c2)sc2nc(-c4ccc(OC)cc4)cn23)CC1` it was 78%.
As to `COc1ccccc1-c1nc(CNC(=O)Nc2ccccc2)c(C)o1`, the survival is 98%.
The result for `COC(=O)CC1Oc2ccc(Cl)cc2-n2cc(-c3ccc(C)cc3)nc21` (configuration not stated) reads 80%.
In the case of `Cc1ccccc1C(=O)N1CCC(c2nc3ccccc3s2)CC1` it was 75%.
In the case of `COc1ccccc1N1CCN(C(=O)c2c3c(nc4ccccc24)C(=O)N(C2CCCCC2)C3)CC1`, the survival is 94%.
For the compound `Clc1ccc(NC2CCCCC2)nn1`, the survival is 66% (active).
With `COc1ccccc1C(O)(C(=O)NNc1cccc(Br)n1)c1ccccc1OC`, the survival is 73%.
Consider `COc1ccccc1OCC(=O)Nc1ccc(S(=O)(=O)N2CCN(C)CC2)cc1`, for which the survival was 78%.
For the compound `O=C(Nc1ccc(F)cc1F)C1CCCN1S(=O)(=O)c1cccc2nsnc12` (configuration not stated), the survival was 94%.
Take `CN(CC(=O)Nc1cccc(C(F)(F)F)c1)S(=O)(=O)c1ccc2[nH]c3c(c2c1)CCCC3`: the survival was 94%.
Regarding `CCCCOc1ccc(CN2C(=O)C(=O)c3cc(Br)cc(C)c32)cc1OC`, the survival is 49%.
For the compound `Cc1ccc(SCc2nc(-c3ccc(C(=O)NCc4ccccc4Cl)cc3)oc2C)cc1`, the survival was 84%.
In the case of `Cn1c(=O)cc(SCC(=O)NCc2ccc(F)cc2)c2ccc(Cl)cc21`, the survival was 91%.
In the case of `Cc1ccc(-c2ccc(CCC(=O)O)n2-c2cccc(C)c2C)cc1` it was 34% (active); in that of `O=S(=O)(c1ccccc1)c1nnn2c1nc(NC1CCCCCC1)c1sccc12`, 72%.
As for `O=C(NCCS(=O)(=O)N1CCN(c2cccc(Cl)c2)CC1)C(c1ccccc1)c1ccccc1`, the survival was 72%.
Consider `Cc1cccc(-c2noc(CN(C(=O)COc3ccc(C(C)C)cc3)C(C)C)n2)c1`, for which the survival was 11% (active).
As for `CC(C)c1nn2c(=O)cc(COC(=O)c3ccccc3Cl)nc2s1`, the survival was 88%.
In the case of `Cc1nc2ccccc2c2nc(N)nn12` it was 85%.
The result for `Cc1cccc(C)c1NC(=O)Cn1cc(S(=O)(=O)Cc2ccc(F)cc2)c2ccccc21` reads 78%; that for `COc1cccc2c1Oc1ncccc1N(C(=O)Nc1ccc(F)c(Cl)c1)C2`, 135%.
As to `Fc1ccc(NCc2ccccc2-c2nnc(-c3ccccc3Cl)o2)cc1`, the survival is 88%.
With `Cc1ccccc1OCc1nc2ccccc2n1Cc1ccccc1Cl`, the survival is 0% (active).
As to `CCOc1ccccc1CNC(=O)C1CCN(C(=O)N2CC(CC)Oc3ccc(C)cc32)CC1` (configuration not stated), the survival is 71%.
For `COc1ccc(NC(=O)C2=C(C)Nc3ncnn3C2c2ccc(O)cc2)cc1` (configuration not stated), the survival was 101%.
For the compound `CCc1nn2c(=O)cc(COC(=O)c3ccccc3NC(=O)c3ccc(C(C)(C)C)cc3)nc2s1`, the survival was 91%.
In the case of `c1ccc(-c2cc3ccsc3s2)cc1`, the survival is 99%.
On to `Cc1cccc(NC(=O)CCN2CCC(C)CC2)c1`, for which the survival was 91%.
In the case of `CCC(C)Nc1ncnc2c1cnn2-c1ccc(F)cc1` (configuration not stated) it was 72%; in that of `Cc1ccc(Nc2c3c(nc4nc(-c5cccs5)nn24)CCCC3)cc1F`, 20% (active); in that of `Cc1ccc(N2C(=O)CSC23C(=O)N(CC(=O)NC2CCCCC2)c2ccccc23)cc1` (configuration not stated), 79%.
In the case of `COc1cccc(C(c2nnnn2CCC(C)C)N2CCN(c3cccc(C)c3C)CC2)c1OC` (configuration not stated) it was 82%.
In the case of `Cc1cccc(OCC(=O)Nc2nnc(S(=O)(=O)N3CCCCCC3)s2)c1` it was 48% (active); in that of `CCOC(=O)c1cnc2ccc(OC)cc2c1Nc1cccc(C(C)=O)c1`, 9% (active); in that of `CCCCNC(=O)C1CCC(Cn2c(=O)c3sccc3n(Cc3ccccc3)c2=O)CC1` (configuration not stated), 71%.
`CCOC(=O)c1cnc(NCc2ccccc2OC)c2ccccc12`: the survival was 89%.
The result for `CCOc1ccc(S(=O)(=O)Nc2ccc3oc4c(c3c2)CC(C)CC4)cc1` (configuration not stated) reads 44%.
Turning to `CCN(CC)c1ccc2cc(-c3nc(-c4ccccc4F)no3)c(=O)oc2c1`, the survival is 101%.
On to `COc1ccccc1-c1nc2c(c(SCC(=O)Nc3ccccc3F)n1)Cc1c(CO)cnc(C)c1O2`, for which the survival was 88%.
As for `COc1ccc(OC)c(NC(=O)CSC2=Nc3ccccc3C3=NC(CCC(=O)NCc4ccccc4)C(=O)N23)c1` (configuration not stated), the survival is 0% (active).
On to `COc1ccc(C2C=C(c3ccccc3)Nc3nc(NS(=O)(=O)c4ccccc4)nn32)cc1` (configuration not stated), for which the survival was 25% (active).
Take `CC(C)Nc1nc(Cl)nc(NNC(=O)C(C)Oc2ccccc2)n1` (configuration not stated): the survival is 93%.
For the compound `Cc1ccc(CSc2nc3c([nH]c4ccccc43)c(=O)n2C)cc1`, the survival was 94%.
For `Cc1ccc(C)c(N2CCN(S(=O)(=O)c3cn(C)c(C)n3)CC2)c1`, the survival is 72%.
As for `Cc1cc2nc(-c3ccc(NC(=O)c4cc5ccccc5o4)cc3)oc2cc1C`, the survival is 51%.
With `CSc1nc2sc3c(c2c(=O)n1-c1ccc(C)cc1)CCCC3`, the survival was 39% (active).
As to `Cc1nn2c(-c3ccco3)ccnc2c1-c1ccc(Cl)cc1`, the survival is 94%.
With `COc1ccc(C(=O)Nc2ccc3oc(-c4ccc(OC)cc4)nc3c2)cc1`, the survival is 60%.
On to `O=C(CCn1c(=O)c2cccn2c2cccnc21)Nc1ccccc1Br`, for which the survival is 74%.
On to `CCOC(=O)c1cccc(NC(=O)Nc2c(C)n(C)n(-c3ccccc3)c2=O)c1`, for which the survival was 94%.
